# Measurements as given in the supplement of paper PMC13380429.
# Test system: Vero E6 infected with SARS-CoV-2
# Test: SARS-CoV-2 infection rate relative to infected DMSO; higher = more infection, active = 60 or less
# Conditions: 24 h
row,Structure (SMILES),SARS-CoV-2 infection rate
1,Cc1cc2c(cc1C(F)(F)F)N(C(=O)Nc1ccc(Oc3cccnc3C)nc1)CC2 (10 µM),90.5% (inactive)
2,O=C1C(=C(O)/C=C/c2ccc(O)cc2)C(=O)[C@@](O)([C@@H]2O[C@H](CO)[C@@H](O)[C@H](O)[C@H]2O)C(=O)[C@H]1[C@@H]1O[C@H](CO)[C@@H](O)[C@H](O)[C@H]1O (10 µM),104% (inactive)
3,CC(C)(C)NC(=O)[C@@H](c1cccnc1)N(C(=O)c1ccco1)c1ccc(C(C)(C)C)cc1 (10 µM),83% (inactive)
4,CNc1ccc([N+](=O)[O-])cc1-n1cnc(-c2ccc(C(F)(F)F)cc2)c1 (10 µM),97% (inactive)
5,Cc1noc(C)c1-c1cc(O)cc([C@@H](O)c2ccccc2)c1 (10 µM),104% (inactive)
6,CCCCNc1c(C(=O)OCC)c(C)nc2c1cnn2CC [tracazolate] (10 µM),92.5% (inactive)
7,Oc1ccc2c(c1)CC[C@H](c1ccccc1)[C@@H]2c1ccc(OCCN2CCCC2)cc1 [lasofoxifene] (0.833333 µM),97% (inactive)
8,Nc1nc(=O)[nH]cc1F [flucytosine] (10 µM),107% (inactive)
9,c1nc2c(NC3CCCCC3)nc(Nc3ccc(N4CCOCC4)cc3)nc2[nH]1 [reversine] (10 µM),106% (inactive)
10,CCOc1ccc2nc(SCCN3CCOCC3)[nH]c2c1 [afobazole] (10 µM),111% (inactive)
11,O=[N+]([O-])C(Br)(CO)CO [bronopol] (10 µM),108% (inactive)
12,NC/C(=C/F)CCc1ccc(F)cc1 [mofegiline] (10 µM),115% (inactive)
13,CC[C@H]1CN2CC[C@H]1C[C@@H]2[C@@H](O)c1ccnc2ccc(OC)cc12 [hydroquinidine] (10 µM),90% (inactive)
14,CN1CCC(Nc2ncc3ncnc(Nc4ccc(F)c(Cl)c4)c3n2)CC1 (10 µM),114% (inactive)
15,NC(=O)CN1CCCC1=O [piracetam] (10 µM),96.5% (inactive)
16,O=c1[nH]c2ccccc2n1CCCN1CCN(C(c2ccccc2)c2ccccc2)CC1 [oxatomide] (10 µM),106% (inactive)
17,O[C@@H](CN1CCNCC1)Cn1c2ccc(Br)cc2c2cc(Br)ccc21 [BAX-channel-blocker] (0.833333 µM),104% (inactive)
18,CN(C)CC[C@@H](c1ccc(Cl)cc1)c1ccccn1 [chlorphenamine] (10 µM),97.8% (inactive)
19,CC/C(=C(\c1ccccc1)c1ccc(OCCN(C)C)cc1)c1ccccc1 [tamoxifen] (0.833333 µM),95.5% (inactive)
20,CC(C)(C)C[C@@H]1N[C@@H](C(=O)N[C@H]2CC[C@H](O)CC2)[C@H](c2cccc(Cl)c2F)[C@]12C(=O)Nc1cc(Cl)ccc12 (10 µM),113% (inactive)

row,Structure (SMILES),SARS-CoV-2 infection rate
1,COc1cc(-c2cc(-c3cccc(O)c3)cnc2N)cc(OC)c1OC (10 µM),95% (inactive)
2,COCC[n+]1c2c(n(Cc3cnccn3)c1C)C(=O)c1ccccc1C2=O (0.833333 µM),108% (inactive)
3,Cc1cc(C)nc(NS(=O)(=O)c2ccc(N)cc2)n1 [sulfamethazine] (10 µM),111% (inactive)
4,CC(=O)OCC(CCn1cnc2cnc(N)nc21)COC(C)=O [famciclovir] (10 µM),102% (inactive)
5,COC(=O)[C@]12CCC(C)(C)C[C@H]1[C@H]1C(=O)C=C3[C@@]4(C)C=C(C#N)C(=O)C(C)(C)[C@@H]4CC[C@@]3(C)[C@]1(C)CC2 [Bardoxolone Methyl] (10 µM),107% (inactive)
6,CC(C)(C)NCC(O)COc1cc(Cl)ccc1Cl (centres undefined) [cloranolol] (10 µM),100% (inactive)
7,COc1ccc(Cn2ccc3ccc(C(=O)NO)cc32)cc1 (0.833333 µM),111% (inactive)
8,Nc1ncc(Cc2ccc(Br)cc2)s1 (10 µM),102% (inactive)
9,CNCCC(Oc1ccc(C(F)(F)F)cc1)c1ccccc1 (centres undefined) [fluoxetine] (10 µM),66% (inactive)
10,CO[C@@H](C)Cn1c(=O)n(C)c2cnc3ccc(-c4cncc(C(C)(C)O)c4)cc3c21 (10 µM),112% (inactive)
11,NCC1CC(=O)N(Cc2ccccc2)C1 (centres undefined) [nebracetam] (10 µM),102% (inactive)
12,C[C@H]1C[C@H]2[C@@H]3CCC4=CC(=O)C=C[C@]4(C)[C@@]3(F)[C@@H](O)C[C@]2(C)[C@@]1(O)C(=O)CO [betamethasone] (10 µM),111% (inactive)
13,CCOC(=O)c1ncc2[nH]c3ccc(OCc4ccccc4)cc3c2c1COC (10 µM),97.5% (inactive)
14,C=C[C@H]1CN2CC[C@H]1C[C@@H]2[C@@H](O)c1ccnc2ccc(OC)cc12 [quinidine] (10 µM),108% (inactive)
15,CC(C)c1ccc(NC(=O)Cn2cnc3c2c(=O)n(C)c(=O)n3C)cc1 (10 µM),109% (inactive)
16,C=C[C@@](C)(/C=C/c1ccc(O)cc1)CCC=C(C)C [bakuchiol] (10 µM),114% (inactive)
17,Oc1nc(-c2ccc(C(F)(F)F)cc2)nc2c1CSCC2 (0.833333 µM),94% (inactive)
18,CCc1cccc(CC)c1NC(=O)CN(CC(=O)O)CC(=O)O [etifenin] (10 µM),109% (inactive)
19,CCCCOc1cc(C(=O)NCCN(CC)CC)c2ccccc2n1 [cinchocaine] (10 µM),88% (inactive)
